Test results reported in PubChem BioAssay AID1159580 (chemical genetic matrix, 2015).
Screen size: about 5,500 compounds; about 2,000 (36%) were called active. Another 18% or so got no clear call; they are omitted. This is one part of the list. A number with no mark means an inactive call. Cut-off read from the data, not from the text of the source: active = normalized growth mostly below about 0.91 (no sharp cut-off); inconclusive = no clear call, values can overlap the other calls; inactive = mostly above about 0.92.

Assay: chemical genetic growth profiling, strain panel (AID 1159580);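 note: tested at 20 µM; growth read once vehicle control cultures reached saturation at 30 °C; 1 = growth at the plate median or of vehicle wells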
Conditions: S. cerevisiae deletion strains, growth OD
[1] = locus YAL040C, strain CLN3, stronger effect = lower value
[2] = locus YCL061C, strain MRC1 (second series), stronger effect = lower value
[3] = locus YDR363W, strain ESC2, stronger effect = lower value
[4] = locus YER002W, strain NOP16, stronger effect = lower value
[5] = locus YNL175C, strain NOP13, stronger effect = lower value
[6] = locus YNL197C, strain WHI3, stronger effect = lower value
[7] = locus YNL224C, strain SQS1, stronger effect = lower value
[8] = locus YNL322C, strain KRE1, stronger effect = lower value
[9] = locus YOR083W, strain WHI5 (second series), stronger effect = lower value
[10] = locus YPL055C, strain LGE1, stronger effect = lower value
[11] = locus YPL241C, strain CIN2, stronger effect = lower value

## O[Si](CCCN1CCCCC1)(c1ccc(F)cc1)C1CCCCC1 (configuration not stated)
[1]
  normalized growth: 0.964
[2]
  normalized growth: 0.986
[3]
  normalized growth: 0.988
[4]
  normalized growth: 1.04
Locus YGR229C, strain SMI1, stronger effect = lower value
  normalized growth: 0.972
Locus YJR075W, strain HOC1, stronger effect = lower value
  normalized growth: 1.02
Locus YMR263W, strain SAP30, stronger effect = lower value
  normalized growth: 1
[5]
  normalized growth: 0.995
[6]
  normalized growth: 1.01
[7]
  normalized growth: 1.01
[8]
  normalized growth: 0.982
[9]
  normalized growth: 1.08
[10]
  normalized growth: 0.981
[11]
  normalized growth: 0.994

## CC1=CC(=O)C(CCOCCC2=CC(=O)C(C)=CC2=O)=CC1=O
Locus YAR019C, strain CDC15, stronger effect = lower value
  normalized growth: 0.981
Locus YBL105C, strain PKC1, stronger effect = lower value
  normalized growth: 0.99
Locus YBR135W, strain CKS1, stronger effect = lower value
  normalized growth: 0.985
Locus YBR136W, strain MEC1, stronger effect = lower value
  normalized growth: 0.982
Locus YBR160W, strain CDC28, stronger effect = lower value
  normalized growth: 0.983
Locus YDL017W, strain CDC7, stronger effect = lower value
  normalized growth: 0.992
Locus YDL028C, strain MPS1, stronger effect = lower value
  normalized growth: 0.981
Locus YDL101C, strain DUN1, stronger effect = lower value
  normalized growth: 0.973
Locus YDL108W, strain KIN28, stronger effect = lower value
  normalized growth: 0.983
Locus YDL132W, strain cdc53, stronger effect = lower value
  normalized growth: 0.988
Locus YDL214C, strain PRR2, stronger effect = lower value
  normalized growth: 0.701
Locus YDR052C, strain DBF4, stronger effect = lower value
  normalized growth: 0.991
Locus YDR054C, strain cdc34, stronger effect = lower value
  normalized growth: 0.986
Locus YDR226W, strain ADK1, stronger effect = lower value
  normalized growth: 0.979
Locus YDR477W, strain SNF1, stronger effect = lower value
  normalized growth: 0.706
Locus YER123W, strain YCK3, stronger effect = lower value
  normalized growth: 0.806
Locus YER133W, strain GLC7, stronger effect = lower value
  normalized growth: 0.765
Locus YFL009W, strain cdc4, stronger effect = lower value
  normalized growth: 0.993
Locus YFL029C, strain CAK1, stronger effect = lower value
  normalized growth: 0.987
Locus YFR003C, strain YPI1, stronger effect = lower value
  normalized growth: 0.989
Locus YFR019W, strain FAB1, stronger effect = lower value
  normalized growth: 0.864
Locus YFR028C, strain CDC14, stronger effect = lower value
  normalized growth: 0.985
Locus YGR040W, strain KSS1, stronger effect = lower value
  normalized growth: 0.739
Locus YGR052W, strain FMP48, stronger effect = lower value
  normalized growth: 0.7
Locus YGR092W, strain DBF2, stronger effect = lower value
  normalized growth: 0.917
Locus YHR079C, strain IRE1, stronger effect = lower value
  normalized growth: 1.07
Locus YHR082C, strain KSP1, stronger effect = lower value
  normalized growth: 0.444 (active)
Locus YHR205W, strain SCH9, stronger effect = lower value
  normalized growth: 0.958
Locus YIL147C, strain SLN1, stronger effect = lower value
  normalized growth: 0.984
Locus YJL095W, strain BCK1, stronger effect = lower value
  normalized growth: 0.863
Locus YJL128C, strain PBS2, stronger effect = lower value
  normalized growth: 0.934
Locus YJR016C, strain ILV3, stronger effect = lower value
  normalized growth: 0.987
Locus YJR066W, strain TOR1 (second series), stronger effect = lower value
  normalized growth: 0.804
Locus YJR066W, strain TOR1, stronger effect = lower value
  normalized growth: 0.502
Locus YKL048C, strain ELM1, stronger effect = lower value
  normalized growth: 0.981
Locus YKL067W, strain YNK1, stronger effect = lower value
  normalized growth: 0.857
Locus YKL101W, strain HSL1, stronger effect = lower value
  normalized growth: 0.945
Locus YKL193C, strain SDS22, stronger effect = lower value
  normalized growth: 0.995
Locus YKL203C, strain TOR2, stronger effect = lower value
  normalized growth: 0.976
Locus YLR113W, strain HOG1, stronger effect = lower value
  normalized growth: 0.685 (active)
Locus YLR133W, strain CKI1, stronger effect = lower value
  normalized growth: 0.953
Locus YLR403W, strain SFP1, stronger effect = lower value
  normalized growth: 0.938
Locus YML070W, strain DAK1, stronger effect = lower value
  normalized growth: 0.866
Locus YMR001C, strain CDC5, stronger effect = lower value
  normalized growth: 0.984
Locus YMR205C, strain PFK2 (second series), stronger effect = lower value
  normalized growth: 0.97
Locus YMR277W, strain FCP1, stronger effect = lower value
  normalized growth: 0.987
Locus YNL006W, strain LST8, stronger effect = lower value
  normalized growth: 0.996
Locus YNL020C, strain ARK1, stronger effect = lower value
  normalized growth: 0.959
Locus YNL161W, strain CBK1, stronger effect = lower value
  normalized growth: 0.986
Locus YNL183C, strain NPR1, stronger effect = lower value
  normalized growth: 0.793
Locus YNL207W, strain RIO2, stronger effect = lower value
  normalized growth: 0.992
Locus YNL222W, strain SSU72, stronger effect = lower value
  normalized growth: 0.99
Locus YNL307C, strain MCK1 (second series), stronger effect = lower value
  normalized growth: 0.969
Locus YOL078W, strain AVO1, stronger effect = lower value
  normalized growth: 0.989
Locus YOL136C, strain PFK27, stronger effect = lower value
  normalized growth: 0.818
Locus YOR061W, strain CKA2, stronger effect = lower value
  normalized growth: 0.946
Locus YOR119C, strain RIO1, stronger effect = lower value
  normalized growth: 0.972
Locus YOR231W, strain MKK1, stronger effect = lower value
  normalized growth: 1.05
Locus YOR329C, strain SCD5, stronger effect = lower value
  normalized growth: 0.999
Locus YPL031C, strain PHO85, stronger effect = lower value
  normalized growth: 0.778
Locus YPL153C, strain RAD53, stronger effect = lower value
  normalized growth: 0.909
Locus YPL204W, strain HRR25, stronger effect = lower value
  normalized growth: 0.899
Locus YPL209C, strain IPL1, stronger effect = lower value
  normalized growth: 0.991
Locus YPL256C, strain CLN2, stronger effect = lower value
  normalized growth: 0.234 (active)
Locus YPR025C, strain CCL1, stronger effect = lower value
  normalized growth: 0.991
Locus YPR106W, strain ISR1, stronger effect = lower value
  normalized growth: 0.986
Locus YPR111W, strain DBF20, stronger effect = lower value
  normalized growth: 0.98
Strain NNK1, stronger effect = lower value
  normalized growth: 0.993
Strain TSCII, stronger effect = lower value
  normalized growth: 0.991

## CCOC(=O)C1=C(C)NC(=S)NC1c1cccc(O)c1 (configuration not stated)
Locus YAL013W, strain DEP1, stronger effect = lower value
  normalized growth: 0.995
[1]
  normalized growth: 0.985
[2]
  normalized growth: 1
[3]
  normalized growth: 1
[4]
  normalized growth: 0.989
Locus YGR078C, strain PAC10, stronger effect = lower value
  normalized growth: 1
Locus YNL153C, strain GIM3, stronger effect = lower value
  normalized growth: 0.976
[5]
  normalized growth: 0.995
[6]
  normalized growth: 0.99
[7]
  normalized growth: 0.996
[8]
  normalized growth: 0.997
[9]
  normalized growth: 0.968
[10]
  normalized growth: 0.991
[11]
  normalized growth: 1
